From the supplement of paper PMC10849652
About 7,900 targets were measured; listed, in parts, are those with a hit and a random draw of the rest. About 0.6% of all pairs of compound and target were hits.

Tests used:
Assay in all cases: log2 fold change, soluble protein after heating vs DMSO (PISA); higher = thermal stabilisation; K562 cells, 10 uM, 30 min; active = over 0.2 and 3.5 SD of the protein, either way, in both replicates (recomputed)
[1] = compound: COC1=CC=C(C=C1)CN2C=CC3=C2C=C(C=C3)C(=O)NO
In short: (§1)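 K562 cells at 2×10^6 cells/mL were treated for 30 min with 10 μM compound, and aliquots were heated for 3 min over 48°C-58°C before pooling. Extraction used PBS with 0.5% NP-40 at 4°C, and soluble protein was the supernatant after 21,000xg for 90 min, measured by TMTpro 16plex LC-MS/MS with channel sums equalised. Thermal stability values, relative to control samples and from duplicates, are log2 fold changes.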

filanesib = compound: CON(C)C(=O)N1N=C(c2cc(F)ccc2F)S[C@@]1(CCCN)c1ccccc1 [filanesib]
In short: as §1

zotarolimus = compound: CO[C@H]1C[C@@H]2CC[C@@H](C)[C@@](O)(O2)C(=O)C(=O)N2CCCC[C@H]2C(=O)O[C@H]([C@H](C)C[C@@H]2CC[C@H](n3cnnn3)[C@H](OC)C2)CC(=O)[C@H](C)/C=C(\C)[C@@H](O)[C@@H](OC)C(=O)[C@H](C)C[C@H](C)/C=C/C=C/C=C/1C [zotarolimus]
In short: as §1

idasanutlin = compound: COc1cc(C(=O)O)ccc1NC(=O)[C@@H]1N[C@@H](CC(C)(C)C)[C@](C#N)(c2ccc(Cl)cc2F)[C@H]1c1cccc(Cl)c1F [idasanutlin]
In short: as §1

alisertib = compound: COc1cc(Nc2ncc3c(n2)-c2ccc(Cl)cc2C(c2c(F)cccc2OC)=NC3)ccc1C(=O)O [alisertib]
In short: as §1

[2] = compound: COc1cc2nc(-c3cc(F)ccc3O)nc(N[C@@H]3CNC[C@H]3C(C)(C)O)c2cc1OC
In short: as §1

gefitinib = compound: COc1cc2ncnc(Nc3ccc(F)c(Cl)c3)c2cc1OCCCN1CCOCC1 [gefitinib]
In short: as §1

[3] = compound: COc1cccc2cc(-c3nc([C@H]4CC[C@H](C(=O)O)CC4)n4ncnc(N)c34)[nH]c12
In short: as §1

lapatinib = compound: CS(=O)(=O)CCNCc1ccc(-c2ccc3ncnc(Nc4ccc(OCc5cccc(F)c5)c(Cl)c4)c3c2)o1 [lapatinib]
In short: as §1

pictilisib = compound: CS(=O)(=O)N1CCN(Cc2cc3nc(-c4cccc5[nH]ncc45)nc(N4CCOCC4)c3s2)CC1 [pictilisib]
In short: as §1

[4] = compound: CS(=O)(=O)c1ccc(-c2cnc(N)c(C(=O)Nc3ccccc3)n2)cc1
In short: as §1

crizotinib = compound: C[C@@H](Oc1cc(-c2cnn(C3CCNCC3)c2)cnc1N)c1c(Cl)ccc(F)c1Cl [crizotinib]
In short: as §1

[5] = compound: C[C@@H]1COCCN1C2=NC(=NC(=C2)C3(CC3)S(=O)(=O)C)C4=C5C=CNC5=CC=C4
In short: as §1

[6] = compound: C[C@H](C1=CC=C(C=C1)C(=O)NC2=C3C=CNC3=NC=C2)N
In short: as §1

duvelisib = compound: C[C@H](Nc1ncnc2nc[nH]c12)c1cc2cccc(Cl)c2c(=O)n1-c1ccccc1 [duvelisib]
In short: as §1

gandotinib = compound: Cc1cc(Nc2cc(CN3CCOCC3)c3nc(C)c(Cc4ccc(Cl)cc4F)n3n2)n[nH]1 [gandotinib]
In short: as §1

tozasertib = compound: Cc1cc(Nc2cc(N3CCN(C)CC3)nc(Sc3ccc(NC(=O)C4CC4)cc3)n2)n[nH]1 [tozasertib]
In short: as §1

[7] = compound: Cc1cc(SCc2sc(-c3ccc(C(F)(F)F)cc3)nc2C)ccc1OCC(=O)O
In short: as §1

doramapimod = compound: Cc1ccc(-n2nc(C(C)(C)C)cc2NC(=O)Nc2ccc(OCCN3CCOCC3)c3ccccc23)cc1 [doramapimod]
In short: as §1

ispinesib = compound: Cc1ccc(C(=O)N(CCCN)[C@@H](c2nc3cc(Cl)ccc3c(=O)n2Cc2ccccc2)C(C)C)cc1 [ispinesib]
In short: as §1

Measured: log2 fold change

PAFAH1B2 (UniProt P68402)
inactive: [1] 0.044 | filanesib -0.074 | zotarolimus 0.007 | idasanutlin 0.082 | alisertib 0.02 | [2] -0.071 | gefitinib 0.086 | [3] 0.033 | lapatinib 0.029 | pictilisib -0.28 | [4] 0.016 | crizotinib -0.017 | [5] -0.13 | [6] -0.054 | duvelisib 0.086 | gandotinib 0.16 | tozasertib -0.072 | [7] -0.066 | doramapimod 0.022 | ispinesib -0.002

NSMCE4A (UniProt Q9NXX6)
Sequence of UniProt Q9NXX6 (Q9NXX6 whole entry, looked up): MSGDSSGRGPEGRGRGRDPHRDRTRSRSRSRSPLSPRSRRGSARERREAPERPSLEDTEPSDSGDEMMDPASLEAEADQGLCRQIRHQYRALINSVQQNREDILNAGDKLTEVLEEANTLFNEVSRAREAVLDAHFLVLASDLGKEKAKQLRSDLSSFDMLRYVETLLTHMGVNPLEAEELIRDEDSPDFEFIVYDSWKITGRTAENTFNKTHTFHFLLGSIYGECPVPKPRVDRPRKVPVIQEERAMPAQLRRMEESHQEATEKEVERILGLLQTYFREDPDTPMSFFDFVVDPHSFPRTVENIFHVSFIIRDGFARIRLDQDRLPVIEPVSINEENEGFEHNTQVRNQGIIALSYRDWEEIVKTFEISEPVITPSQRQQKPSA
active: [3] -0.437
inactive: [1] 0.033 | filanesib 0.049 | zotarolimus 0.019 | idasanutlin 0.017 | alisertib -0.087 | [2] -0.018 | gefitinib 0.181 | lapatinib 0.034 | pictilisib -0.011 | [4] 0.038 | crizotinib 0.072 | [5] -0.055 | [6] -0.009 | duvelisib 0.119 | gandotinib 0.144 | tozasertib 0.086 | [7] 0.054 | doramapimod 0.047 | ispinesib 0.062

NDUFS8 (UniProt O00217)
inactive: [1] -0.07 | filanesib -0.122 | zotarolimus -0.003 | idasanutlin -0.147 | alisertib -0.15 | [2] -0.069 | gefitinib -0.028 | [3] 0.081 | lapatinib 0.01 | pictilisib 0.018 | [4] 0.021 | crizotinib -0.182 | [5] 0.143 | [6] -0.027 | duvelisib 0.055 | gandotinib -0.168 | tozasertib -0.011 | [7] 0.021 | doramapimod -0.043 | ispinesib -0.158

MPP1 (UniProt Q00013)
inactive: [1] 0.024 | filanesib -0.041 | zotarolimus -0.027 | idasanutlin 0.069 | alisertib 0.032 | [2] 0.016 | gefitinib 0.114 | [3] -0.074 | lapatinib 0.032 | pictilisib 0.096 | [4] 0.064 | crizotinib -0.092 | [5] 0.05 | [6] 0.001 | duvelisib 0.007 | gandotinib -0.073 | tozasertib -0.022 | [7] 0.061 | doramapimod 0.023 | ispinesib -0.108

NUP205 (UniProt Q92621)
Sequence of UniProt Q92621 (Q92621 whole entry, looked up): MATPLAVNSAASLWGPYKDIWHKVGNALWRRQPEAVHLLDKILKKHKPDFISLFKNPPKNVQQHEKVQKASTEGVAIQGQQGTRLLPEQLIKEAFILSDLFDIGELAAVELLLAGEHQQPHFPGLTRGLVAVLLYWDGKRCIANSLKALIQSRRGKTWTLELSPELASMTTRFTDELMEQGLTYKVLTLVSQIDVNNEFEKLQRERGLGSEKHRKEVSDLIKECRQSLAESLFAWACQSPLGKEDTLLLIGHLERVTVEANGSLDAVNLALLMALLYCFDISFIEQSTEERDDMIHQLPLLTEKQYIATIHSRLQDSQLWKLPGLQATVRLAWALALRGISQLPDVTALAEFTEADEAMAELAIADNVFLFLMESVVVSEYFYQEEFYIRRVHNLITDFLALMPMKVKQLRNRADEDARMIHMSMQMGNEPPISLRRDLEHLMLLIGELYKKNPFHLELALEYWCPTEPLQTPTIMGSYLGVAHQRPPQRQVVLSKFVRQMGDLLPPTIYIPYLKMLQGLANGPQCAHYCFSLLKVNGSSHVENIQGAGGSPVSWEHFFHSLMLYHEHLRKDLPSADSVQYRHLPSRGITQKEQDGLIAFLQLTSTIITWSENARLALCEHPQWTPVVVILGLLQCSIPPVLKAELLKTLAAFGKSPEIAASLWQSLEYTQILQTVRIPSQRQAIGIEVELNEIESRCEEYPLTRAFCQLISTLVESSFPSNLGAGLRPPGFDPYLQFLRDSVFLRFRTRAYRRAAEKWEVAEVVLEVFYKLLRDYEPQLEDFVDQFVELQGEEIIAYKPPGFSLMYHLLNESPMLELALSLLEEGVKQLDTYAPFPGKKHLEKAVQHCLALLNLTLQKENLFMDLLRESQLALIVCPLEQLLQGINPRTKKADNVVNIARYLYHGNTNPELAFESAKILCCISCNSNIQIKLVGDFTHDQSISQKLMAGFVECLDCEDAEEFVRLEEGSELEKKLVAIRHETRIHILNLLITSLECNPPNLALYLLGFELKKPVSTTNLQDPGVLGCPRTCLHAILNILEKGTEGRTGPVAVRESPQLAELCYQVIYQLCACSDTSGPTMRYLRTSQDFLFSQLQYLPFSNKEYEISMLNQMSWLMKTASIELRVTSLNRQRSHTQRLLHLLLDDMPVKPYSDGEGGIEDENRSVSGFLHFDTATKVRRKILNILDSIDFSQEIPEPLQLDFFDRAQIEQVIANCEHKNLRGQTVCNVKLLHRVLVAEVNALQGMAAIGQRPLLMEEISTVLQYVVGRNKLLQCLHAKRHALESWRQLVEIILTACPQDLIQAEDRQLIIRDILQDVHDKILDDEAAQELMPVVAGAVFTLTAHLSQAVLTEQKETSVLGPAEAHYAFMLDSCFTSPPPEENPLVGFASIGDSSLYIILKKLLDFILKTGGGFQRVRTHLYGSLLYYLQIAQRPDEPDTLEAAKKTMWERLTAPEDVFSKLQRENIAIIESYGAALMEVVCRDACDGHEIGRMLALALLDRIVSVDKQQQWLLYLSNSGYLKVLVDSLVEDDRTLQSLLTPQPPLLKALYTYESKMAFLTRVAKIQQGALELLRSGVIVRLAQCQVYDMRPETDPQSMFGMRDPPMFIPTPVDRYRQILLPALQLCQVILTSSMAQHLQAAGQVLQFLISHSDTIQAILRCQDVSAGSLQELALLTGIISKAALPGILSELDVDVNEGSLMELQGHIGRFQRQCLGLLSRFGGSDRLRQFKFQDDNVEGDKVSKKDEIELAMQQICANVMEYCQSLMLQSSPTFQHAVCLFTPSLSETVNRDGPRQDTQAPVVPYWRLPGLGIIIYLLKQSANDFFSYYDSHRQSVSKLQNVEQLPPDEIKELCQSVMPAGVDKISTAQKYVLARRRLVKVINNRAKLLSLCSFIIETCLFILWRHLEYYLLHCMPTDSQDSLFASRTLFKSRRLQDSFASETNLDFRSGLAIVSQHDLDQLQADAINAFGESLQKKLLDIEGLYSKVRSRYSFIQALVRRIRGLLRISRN
inactive: [1] 0.015 | filanesib 0.01 | zotarolimus 0.009 | idasanutlin -0.08 | alisertib -0.014 | [2] 0.058 | gefitinib -0.011 | [3] -0.008 | lapatinib -0.03 | pictilisib -0.01 | [4] 0.001 | crizotinib -0.054 | [5] 0.002 | [6] -0.019 | duvelisib 0.018 | gandotinib -0.17 | tozasertib 0.025 | [7] 0.094 | doramapimod 0 | ispinesib -0.018

MTMR14 (UniProt Q8NCE2)
Sequence of UniProt Q8NCE2 (Q8NCE2 whole entry, looked up): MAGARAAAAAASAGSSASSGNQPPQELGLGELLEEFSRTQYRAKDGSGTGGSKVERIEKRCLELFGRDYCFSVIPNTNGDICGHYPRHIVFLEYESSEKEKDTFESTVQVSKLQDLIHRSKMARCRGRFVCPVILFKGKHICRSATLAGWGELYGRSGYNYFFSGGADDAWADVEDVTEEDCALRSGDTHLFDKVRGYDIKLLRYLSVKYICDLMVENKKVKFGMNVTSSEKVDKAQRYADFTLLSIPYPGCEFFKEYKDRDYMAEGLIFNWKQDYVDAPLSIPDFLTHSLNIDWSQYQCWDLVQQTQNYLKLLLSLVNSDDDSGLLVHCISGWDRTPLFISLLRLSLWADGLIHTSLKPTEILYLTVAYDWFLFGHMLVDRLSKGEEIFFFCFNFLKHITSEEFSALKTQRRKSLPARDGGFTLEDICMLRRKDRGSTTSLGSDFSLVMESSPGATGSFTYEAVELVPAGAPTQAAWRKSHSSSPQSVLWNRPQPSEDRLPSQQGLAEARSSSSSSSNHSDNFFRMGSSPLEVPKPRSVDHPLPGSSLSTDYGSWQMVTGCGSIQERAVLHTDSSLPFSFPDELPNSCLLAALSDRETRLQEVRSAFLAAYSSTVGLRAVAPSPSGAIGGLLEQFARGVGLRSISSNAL
inactive: [1] 0.007 | filanesib 0.026 | zotarolimus -0.04 | idasanutlin 0.02 | alisertib -0.04 | [2] 0.069 | gefitinib -0.02 | [3] 0.017 | lapatinib -0.075 | pictilisib 0.083 | [4] 0.033 | crizotinib 0.069 | [5] -0.054 | [6] 0.014 | duvelisib 0.048 | gandotinib 0.144 | tozasertib 0.046 | [7] 0.079 | doramapimod -0.03 | ispinesib 0.061

OSTC (UniProt Q9NRP0)
Sequence of UniProt Q9NRP0 (Q9NRP0 whole entry, looked up): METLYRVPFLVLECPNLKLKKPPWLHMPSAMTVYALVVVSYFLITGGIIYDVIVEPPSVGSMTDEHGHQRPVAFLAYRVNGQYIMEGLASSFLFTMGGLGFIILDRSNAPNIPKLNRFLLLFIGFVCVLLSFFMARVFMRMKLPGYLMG
inactive: [1] -0.05 | filanesib -0.171 | zotarolimus -0.105 | idasanutlin -0.041 | alisertib -0.101 | [2] -0.184 | gefitinib 0.018 | [3] 0.026 | lapatinib -0.041 | pictilisib 0.162 | [4] 0.044 | crizotinib -0.047 | [5] 0.132 | [6] -0.089 | duvelisib 0.041 | gandotinib -0.112 | tozasertib -0.001 | [7] -0.042 | doramapimod 0.028 | ispinesib -0.117

NA, A0A0B4J2A0
inactive: [1] 0.084 | filanesib -0.045 | zotarolimus -0.021 | idasanutlin -0.016 | alisertib 0.129 | [2] -0.029 | gefitinib -0.092 | [3] 0.023 | lapatinib -0.026 | pictilisib 0.05 | [4] -0.087 | crizotinib -0.18 | [5] 0.093 | [6] 0.06 | duvelisib 0.071 | gandotinib -0.087 | tozasertib -0.061 | [7] 0.061 | doramapimod -0.049 | ispinesib -0.121

NCAPG (UniProt Q9BPX3)
inactive: [1] 0.079 | filanesib -0.018 | zotarolimus 0.054 | idasanutlin -0.064 | alisertib 0.03 | [2] 0.038 | gefitinib 0.022 | [3] -0.116 | lapatinib 0 | pictilisib 0.071 | [4] 0.029 | crizotinib -0.031 | [5] 0.034 | [6] 0.034 | duvelisib 0.073 | gandotinib -0.144 | tozasertib 0.115 | [7] 0.071 | doramapimod -0.077 | ispinesib -0.01

OSBPL8 (UniProt Q9BZF1)
inactive: [1] 0.034 | filanesib 0.077 | zotarolimus -0.067 | idasanutlin -0.016 | alisertib -0.052 | [2] -0.086 | gefitinib 0.23 | [3] -0.22 | lapatinib 0.142 | pictilisib -0.015 | [4] 0.019 | crizotinib -0.179 | [5] -0.043 | [6] 0.219 | duvelisib -0.207 | gandotinib -0.105 | tozasertib 0.089 | [7] 0.103 | doramapimod 0.078 | ispinesib -0.433

NMT2 (UniProt O60551)
Sequence of UniProt O60551 (O60551 whole entry, looked up): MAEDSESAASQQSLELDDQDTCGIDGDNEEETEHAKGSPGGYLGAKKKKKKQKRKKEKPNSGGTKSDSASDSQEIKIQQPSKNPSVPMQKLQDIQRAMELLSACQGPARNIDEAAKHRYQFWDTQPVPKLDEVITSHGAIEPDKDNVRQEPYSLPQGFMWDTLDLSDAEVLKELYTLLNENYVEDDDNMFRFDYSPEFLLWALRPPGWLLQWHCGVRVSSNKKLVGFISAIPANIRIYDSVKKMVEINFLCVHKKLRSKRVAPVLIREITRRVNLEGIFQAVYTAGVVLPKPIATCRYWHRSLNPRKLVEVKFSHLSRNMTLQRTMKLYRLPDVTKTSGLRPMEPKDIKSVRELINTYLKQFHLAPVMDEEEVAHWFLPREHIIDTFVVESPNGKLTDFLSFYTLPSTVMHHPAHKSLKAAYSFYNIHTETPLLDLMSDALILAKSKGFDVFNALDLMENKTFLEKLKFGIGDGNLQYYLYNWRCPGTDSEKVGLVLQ
inactive: [1] -0.064 | filanesib -0.018 | zotarolimus 0.019 | idasanutlin -0.062 | alisertib -0.096 | [2] 0.082 | gefitinib -0.069 | [3] -0.046 | lapatinib -0.047 | pictilisib 0.087 | [4] 0.043 | crizotinib -0.187 | [5] 0.059 | [6] 0.018 | duvelisib 0.038 | gandotinib 0.013 | tozasertib 0.042 | [7] 0.023 | doramapimod -0.013 | ispinesib -0.167

MRPS12 (UniProt O15235)
active: ispinesib -0.65
inactive: [1] 0.018 | filanesib 0.074 | zotarolimus 0.039 | idasanutlin -0.162 | alisertib -0.03 | [2] -0.088 | gefitinib -0.078 | [3] -0.062 | lapatinib 0.082 | pictilisib -0.177 | [4] 0.046 | crizotinib -0.075 | [5] 0.015 | [6] 0.311 | duvelisib -0.058 | gandotinib 0.063 | tozasertib 0.011 | [7] 0.022 | doramapimod 0.003

NCAPH (UniProt Q15003)
Sequence of UniProt Q15003 (Q15003 whole entry, looked up): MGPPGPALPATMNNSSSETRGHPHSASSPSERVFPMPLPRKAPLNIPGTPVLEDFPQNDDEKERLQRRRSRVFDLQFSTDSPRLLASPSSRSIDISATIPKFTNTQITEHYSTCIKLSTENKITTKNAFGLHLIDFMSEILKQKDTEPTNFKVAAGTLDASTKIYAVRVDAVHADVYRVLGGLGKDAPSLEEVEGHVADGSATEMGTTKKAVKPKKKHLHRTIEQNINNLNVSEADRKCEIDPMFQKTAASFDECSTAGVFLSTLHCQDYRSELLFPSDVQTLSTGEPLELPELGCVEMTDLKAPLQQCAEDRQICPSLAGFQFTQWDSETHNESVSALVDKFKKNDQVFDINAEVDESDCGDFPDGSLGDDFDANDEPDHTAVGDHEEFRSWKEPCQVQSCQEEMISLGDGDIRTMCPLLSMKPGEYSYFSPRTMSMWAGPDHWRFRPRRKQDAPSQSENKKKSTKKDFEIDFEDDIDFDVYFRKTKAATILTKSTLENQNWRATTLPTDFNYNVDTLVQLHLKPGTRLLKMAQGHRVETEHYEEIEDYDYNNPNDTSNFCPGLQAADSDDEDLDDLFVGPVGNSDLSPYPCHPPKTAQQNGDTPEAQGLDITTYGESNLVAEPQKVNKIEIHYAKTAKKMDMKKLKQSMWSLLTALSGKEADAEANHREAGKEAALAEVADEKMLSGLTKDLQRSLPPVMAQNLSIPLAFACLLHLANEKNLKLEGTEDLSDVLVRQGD
inactive: [1] -0.03 | filanesib 0.018 | zotarolimus 0.024 | idasanutlin -0.046 | alisertib 0.016 | [2] 0.092 | gefitinib 0 | [3] -0.065 | lapatinib -0.021 | pictilisib 0.062 | [4] 0.049 | crizotinib 0.013 | [5] -0.017 | [6] 0.072 | duvelisib 0.024 | gandotinib -0.11 | tozasertib 0.102 | [7] 0.081 | doramapimod 0.006 | ispinesib -0.064

NRF1 isoform 4 (UniProt Q16656)
inactive: [1] 0.048 | filanesib -0.054 | zotarolimus 0.098 | idasanutlin 0.03 | alisertib -0.077 | [2] -0.135 | gefitinib 0.03 | [3] 0.019 | lapatinib -0.078 | pictilisib 0.167 | [4] 0.03 | crizotinib 0.071 | [5] 0.275 | [6] -0.107 | duvelisib 0.053 | gandotinib -0.125 | tozasertib 0.074 | [7] 0.017 | doramapimod -0.003 | ispinesib -0.004

NFYC (UniProt Q13952)
Sequence of UniProt Q13952 (Q13952 whole entry, looked up): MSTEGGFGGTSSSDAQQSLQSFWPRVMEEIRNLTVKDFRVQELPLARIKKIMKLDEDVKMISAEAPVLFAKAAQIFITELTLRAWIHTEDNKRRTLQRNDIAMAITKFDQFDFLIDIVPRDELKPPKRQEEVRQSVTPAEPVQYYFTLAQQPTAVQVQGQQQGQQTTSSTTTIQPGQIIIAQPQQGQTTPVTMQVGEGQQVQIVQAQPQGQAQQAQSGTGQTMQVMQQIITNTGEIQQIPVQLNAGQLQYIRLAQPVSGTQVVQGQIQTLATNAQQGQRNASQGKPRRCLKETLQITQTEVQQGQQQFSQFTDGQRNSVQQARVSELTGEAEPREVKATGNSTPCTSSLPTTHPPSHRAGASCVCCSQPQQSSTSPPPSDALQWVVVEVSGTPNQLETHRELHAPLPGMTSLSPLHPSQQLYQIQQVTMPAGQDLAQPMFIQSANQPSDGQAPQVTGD
inactive: [1] -0.026 | filanesib -0.023 | zotarolimus 0.004 | idasanutlin -0.065 | alisertib -0.036 | [2] 0.017 | gefitinib -0.018 | [3] 0.127 | lapatinib 0.033 | pictilisib 0.092 | [4] 0.022 | crizotinib 0.013 | [5] 0.054 | [6] 0.005 | duvelisib 0.086 | gandotinib 0.002 | tozasertib 0.022 | [7] 0.027 | doramapimod 0.001 | ispinesib 0.089

MRPL46 (UniProt Q9H2W6)
inactive: [1] -0.019 | filanesib 0.068 | zotarolimus 0.1 | idasanutlin -0.012 | alisertib -0.063 | [2] -0.088 | gefitinib 0.005 | [3] -0.029 | lapatinib 0.082 | pictilisib 0.011 | [4] 0.042 | crizotinib 0.039 | [5] -0.019 | [6] 0.186 | duvelisib -0.024 | gandotinib 0.026 | tozasertib -0.031 | [7] 0.054 | doramapimod 0.06 | ispinesib -0.157
